# PubChem BioAssay (NCI)
# About 79,000 compounds went through this panel and 15% of them were active in at least one assay; those are over-represented in the sample as a whole. A number with no mark means an inactive call. Calls of active or inactive are those of the source. Rule as the data show it: active = growth inhibition above about 70%; inactive = the rest.
# What was measured:
# [1] = NCI Yeast Anticancer Drug Screen. Data for the rad50 strain (AID 155);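 also: 0% = growth of vehicle-only cultures of the same strain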; conditions: S. cerevisiae rad50 strain growth inhibition, active compounds read high
# In short: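 Vehicle-treated cultures provide the reference for the growth inhibition reported for compound-exposed, repair-deficient yeast.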
# [2] = NCI Yeast Anticancer Drug Screen. Data for the mec2-1 strain (AID 157); conditions: S. cerevisiae mec2-1 strain, active compounds read high
# In short: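 Using mec2-1 yeast: add compound, measure growth, express inhibition versus vehicle-treated cultures.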
# [3] = NCI Yeast Anticancer Drug Screen. Data for the sgs1 mgt1 strain (AID 161);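 also: 0% = growth of cultures given vehicle only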; conditions: S. cerevisiae sgs1 mgt1 strain, active compounds read high
# In short: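 This yeast growth screen uses a strain with defined DNA-repair lesions; compound-treated growth is compared with vehicle-treated growth.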
# [4] = NCI Yeast Anticancer Drug Screen. Data for the cln2 rad14 strain (AID 165);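 also: 0% = growth equal to vehicle treated cultures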; conditions: S. cerevisiae cln2 rad14 strain, active compounds read high
# In short: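 Yeast strain cln2 rad14, bearing defects in cell cycle control and DNA repair, serves as the test system; values reflect growth inhibition compared with vehicle.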
# [5] = NCI Yeast Anticancer Drug Screen. Data for the bub3 strain (AID 167); conditions: S. cerevisiae bub3 mutant strain, active compounds read high
# In short: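 Mutant yeast screening strain plus compound; vehicle-treated cultures serve as the 0% inhibition reference.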
# [6] = NCI Yeast Anticancer Drug Screen. Data for the mlh1 rad18 strain (AID 175); conditions: S. cerevisiae mlh1 rad18 strain growth inhibition, active compounds read high
# In short: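 Steps: expose repair-defective yeast to compound; measure growth; express inhibition against vehicle-treated controls.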
# [7] = at 5.0 µM (retest, dose inferred, filed as 0.5)
# [8] = at 50.0 µM (retest, dose inferred, filed as 5.0)
SMILES,"growth inhibition [1, 7]","growth inhibition [1, 8]",growth inhibition ([1]; at 50.0 µM),"growth inhibition [2, 7]","growth inhibition [2, 8]",growth inhibition ([2]; at 50.0 µM),"growth inhibition [3, 7]","growth inhibition [3, 8]",growth inhibition ([3]; at 50.0 µM),"growth inhibition [4, 7]","growth inhibition [4, 8]",growth inhibition ([4]; at 50.0 µM),"growth inhibition [5, 7]","growth inhibition [5, 8]",growth inhibition ([5]; at 50.0 µM),"growth inhibition [6, 7]","growth inhibition [6, 8]",growth inhibition ([6]; at 50.0 µM)
CCOC(CN(C)C(=O)Nc1ccc(Cl)c(Cl)c1)OCC,-31%,52%,63.7%,2%,61%,32.7%,-15%,56%,58.6%,-17%,45%,67.8%,-26%,71% (active),54.9%,-25%,84% (active),38.7%
O=C1C=C(c2cccc(-c3ccccc3)c2)CCC1,2%,94% (active),93.5% (active),-2%,96% (active),95.3% (active),-5%,92% (active),97.2% (active),2%,92% (active),95.8% (active),2%,87% (active),96.3% (active),-1%,92% (active),96.4% (active)
O=C(O)/C=C/C(=O)Nc1cccc2ccccc12,40%,40%,6.35%,44%,49%,35.9%,21%,100% (active),55.5%,39%,100% (active),2.25%,64%,100% (active),55%,26%,44%,16.8%
CCN1CCC(O)(/C=C/c2cccc(C)c2)C(C(=O)/C=C/c2cccc(C)c2)C1 (stereo not given),42%,96% (active),91% (active),41%,98% (active),93% (active),95% (active),92% (active),90.8% (active),91% (active),93% (active),90.2% (active),95% (active),96% (active),88.2% (active),64%,98% (active),92.7% (active)
c1cc(SSc2ccncc2)ccn1,47%,100% (active),51.1%,50%,100% (active),85.5% (active),55%,100% (active),56.8%,34%,97% (active),42%,45%,69%,92.6% (active),65%,100% (active),82.1% (active)
O=C(CC(=O)c1ccccc1)CC(=O)c1ccccc1Cl,-1%,85% (active),88.1% (active),8%,88% (active),88% (active),-2%,90% (active),81.2% (active),-5%,81% (active),68.2%,-2%,95% (active),78.8% (active),0%,92% (active),85.7% (active)
CC(Br)C(=O)c1ccc(OCc2ccccc2)cc1 (stereo not given),15%,84% (active),90.7% (active),14%,99% (active),94.2% (active),8%,75% (active),89.9% (active),22%,78% (active),92.3% (active),6%,99% (active),90% (active),13%,94% (active),77.9% (active)
CCCCCCCCCCCCNCc1ccc(Cl)c(Cl)c1,72% (active),96% (active),99.8% (active),91% (active),98% (active),99.7% (active),89% (active),98% (active),99.8% (active),58%,90% (active),99.6% (active),76% (active),96% (active),97% (active),87% (active),96% (active),99.7% (active)
CCCCCCC(=O)OCCN(CCOC(=O)CCCCCC)C(=O)C(C)OC(=O)CCCCCC (stereo not given),2%,56%,91.7% (active),4%,19%,85.4% (active),2%,62%,98.4% (active),1%,18%,66.2%,-1%,66%,98.2% (active),-3%,58%,97.6% (active)
Cc1cc(O)cc(C)c1[N+](=O)[O-],5%,25%,55%,0%,24%,49.8%,-6%,41%,79.6% (active),-1%,20%,23.6%,-1%,36%,29.3%,4%,41%,63.5%
